Screens deposited in PubChem BioAssay by National Center for Advancing Translational Sciences (NCATS).
The list is not random: actives were taken first. Their share in the collection is about 0.88%.
RGS4 inh: human RGS4 inhibition | P49798 | Transcreener GDP fluorescence polarization, RGS4-accelerated GTP hydrolysis | Potency, µM (titrated, usually from 114 µM), for the others: top-dose activity change, negative = inhibition, hits mostly inhibitors | 0.039% of 390,000 active; also: potency is read from the fitted curve at half-maximal effect; % is scaled to controls: 0 for no effect and ±100 for the full control effect; nearly all actives have a fitted effect of over 75% in size
Target sequence (P49798 whole entry, looked up): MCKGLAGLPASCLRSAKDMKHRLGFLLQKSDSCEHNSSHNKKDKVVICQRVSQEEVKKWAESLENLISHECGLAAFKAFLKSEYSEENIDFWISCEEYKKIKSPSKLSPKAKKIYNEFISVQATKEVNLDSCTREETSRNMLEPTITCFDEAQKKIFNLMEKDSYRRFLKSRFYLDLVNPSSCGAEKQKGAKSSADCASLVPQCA
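MLSMR compounds (23 nl, pin-transferred) preincubated 10 min at room temperature with a 500nM (2x) first reagent, then RGS4 at 900nM (2x) plus Transcreener GDP mix added; fluorescence polarization (620/688 nm) read before and after 90 min at 30 °C.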
GRP78 ERSR act: ER stress response induction in glioma. AID 602332. 0.02% of 420,000 active. U87-MG GRP78 promoter luciferase reporter, 16 h. Potency, µM, without a hit: at the top dose activation, most hits filed as activators; also: potency is read from the fitted curve at half-maximal effect; series mostly up to about 76 µM; % of control where 0% means no effect; nearly all actives have a fitted effect of over 35% in size
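Stably transfected U87-MG glioma cells carrying a GRP78-based luciferase sensor; 16 h compound incubation. Luminescence end-point read 10 min after Bright-Glo addition at room temperature.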
pAkt inh: blocks phosphorylation of Akt; AID 651550; 0.32% of 360,000 active; Neuro2A IGF-stimulated pAkt S473 HTRF, 20 min; active compounds read low; activity change, % for hits at 50 µM; in the data active = activity change below about -80%; inconclusive = mostly about -51% to -80%; also: % is scaled to controls: 0 for no effect and ±100 for the full control effect
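Neuro2A cells (4,500/well, DMEM with 0.5% FBS) were treated with compound at a single 50 µM final concentration, stimulated with 6 nM IGF for 20 min at 37 °C, and lysed. Phospho-Akt Ser473 was read by HTRF as 665/615 ratio ×10^4.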
Six1-Eya2 blk: Six1/Eya2 interaction inhibition; Q15475+O00167; AlphaScreen GST-Six1/His-Eya2 binding, biochemical; active compounds read low; activity change, % (no concentration beside the values); 0.56% of 360,000 active; AID 651725; in the data active = activity change below about -65%; inconclusive = mostly about -30% to -63%; also: % is scaled to controls: 0 for no effect and ±100 for the full control effect
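GST-Six1 + His-Eya2 (5X stock: 250/500 nM); Tris pH 8.0, 300 mM NaCl, 0.05% BSA, 0.02% Tween 20; GSH donor/Ni acceptor beads; 1 h 37 °C dark; AlphaScreen readout.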
CtBP-E1A inh: CtBP/E1A binding inhibition; AlphaScreen GST-E1A/His-CtBP binding, 1536-well; active compounds read low; activity change, % (concentration not given with the values); 0.49% of 340,000 active; AID 651724; in the data active = activity change below about -65%; inconclusive = mostly about -30% to -63%; also: % is scaled to controls: 0 for no effect and ±100 for the full control effect
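Steps: dispense buffer (Tris pH 8.0, NaCl 300 mM, TCEP 1 mM, BSA, Tween 20); add 5X protein mix (GST-E1A, His-CtBP, 125 nM each); pin 23 nL compound; 2 h at 37 °C, dark; add 5X beads (50 ug/mL); 1 h; read.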
Active calls of the source: *; i = inactive; ? = inconclusive; / = not tested or not shown; [ ] = another dose, or the depositor's remark. Unless noted, calls follow the shape of the dose curve; as a rule, active = well fitted curve in the direction sought with a large enough effect; inconclusive = small, poorly fitted or top-dose-only effect, or another doubt; inactive = no such curve, though single readings can be large; an effect the other way counts as inactive or inconclusive.

SMILES	RGS4 inh	GRP78 ERSR act	pAkt inh	Six1-Eya2 blk	CtBP-E1A inh
COc1cc2c(cc1O)C[C@H]1NCCc3cc4c(c-2c31)OCO4	7.0%	?	i	-65.2*	-79.3*
COc1cc2c(cc1OC)-c1c3c(cc4c1[C@@H](C2)N(C)CC4)OCO3	-18.5%	3.6%	i	?	?
CCN(c1ccc(C(O)(C(=O)OC)C(F)(F)F)cc1)S(=O)(=O)c1ccccc1 (stereo unspecified)	-7.6%[11.4 µM]	-2.4%	-125.4%*	-2.8	2.7
CCc1cc(OC)c(CC(C)N)cc1OC (stereo unspecified)	/	-2.6%	/	/	/
C[C@H]1[C@@H]2Cc3ccc(O)cc3[C@]1(C)CCN2CCc1ccccc1	/	-4.3%	/	/	/
Cn1c(O)c(C(c2ccncc2)c2c(O)n(C)c(=S)n(C)c2=O)c(=O)n(C)c1=S	?	1.1%	i	-68.2*	?
CC(=O)C1C(N2CC2)CC2C3CC=C4CC(O)CCC4(C)C3CCC21C (stereo unspecified)	-2.8%	5.8%	i	2.8	-17.6
